This is an account of results in PubChem BioAssay (Tox21).

Each structure is given as a SMILES string. Values joined by “and” are separate entries in the source; they are usually repeats but may differ in a detail not shown here. Equal values may be shown once. Records with an inconclusive call do not appear. A structure can be active in one record and inactive in another. Active and inactive are the calls of the source. Unless noted, calls come from the whole dose curve; as a rule, active = well fitted curve in the direction sought with a large enough effect in the repeat runs; inconclusive = weak or mixed curves; inactive = no such curve, though single readings can be large; an effect the other way counts as inactive or inconclusive.

The nature of assay [1]: qHTS assay to identify small molecule agonists of the vitamin D receptor (VDR) signaling pathway - cell viability counter screen (AID 743224). Note: nearly all actives have a fitted effect of over 50% in size. Note: potency is the fitted concentration of half-maximal effect. The gist of the method: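 VDR-bla cell line, quantitative HTS format; 16 h compound incubation (37C, 5% CO2); ATP-based CellTiter-Glo luminescence measured in the reporter assay wells.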
A short description of assay [2]: qHTS assay to identify small molecule antagonists of the vitamin D receptor (VDR) signaling pathway - cell viability counter screen (AID 743225). Note: nearly all actives have a fitted effect of over 50% in size. The method, boiled down: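 Read-out: CellTiter-Glo luminescence measured 30 min after reagent addition at room temperature. Cells were VDR-bla HEK 293T exposed 16 h at 37C, 5% CO2, to compound with 3 nM final calcitriol agonist.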
(In general: In qHTS, concentration-response curves come from the screen itself.)

Assay [3] can be described thus: qHTS assay to identify small molecule agonists of the NFkB signaling pathway (AID 1159509; active = well fitted curve in the direction sought with a large enough effect in the signal ratio in the repeat runs, not every such curve was filed as active; the % refers to the signal ratio; note: series mostly up to about 61 µM). The method, boiled down: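 NFkB-bla ME-180 cells carry a beta-lactamase reporter under an NF-kB response element. They were plated overnight, then exposed to compounds for 5 h at 37 C. Read-out is LiveBLAzer FRET after 1.5 hr at room temperature (405 nm excitation; 460/530 nm emission).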

Assay [4] can be described thus: qHTS assay to identify small molecule agonists of the NFkB signaling pathway - cell viability counter screen (AID 1159515; calls by dose curve; note: series mostly up to about 61 µM; nearly all actives have a fitted effect of over 55% in size). The method, boiled down:
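Viability in NFkB-bla ME-180 cells was measured by CellTiter-Glo luminescence, 30 min room temperature, in wells already treated 5 hr with compounds and read for reporter FRET.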

Assay [5] in a line: qHTS assay to identify small molecule agonists of the endoplasmic reticulum stress response signaling pathway (AID 1159516; active = well fitted activation curve with a large enough effect in the signal ratio in the repeat runs, not every such curve was filed as active; the % refers to the signal ratio). The method, boiled down:
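ER stress element reporter (bla) in HeLa. 1,500 cells/well, overnight attachment; 5 hr compound; 2 hr RT substrate; dual-emission fluorescence.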

Assay [6] in a line: qHTS assay to identify small molecule agonists of the endoplasmic reticulum stress response signaling pathway - cell viability counter screen (AID 1159517; calls by dose curve; note: series mostly up to about 61 µM; nearly all actives have a fitted effect of over 50% in size). The gist of the method: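 HeLa cells carrying an ESRE-driven beta-lactamase reporter receive compound for 5 hr at 37 C. Cell viability is then gauged with CellTiter-Glo by luminescence, 30 min at room temperature.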
The nature of assay [7]: qHTS assay to identify small molecule antagonists of the retinoid-related orphan receptor gamma (ROR-gamma) signaling pathway - cell viability counter screen (AID 1159520). Note: nearly all actives have a fitted effect of over 50% in size. The gist of the method: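 Cytotoxicity was read from cellular ATP (CellTiter-Glo luminescence) after 16 hr at 37 C with 1 uM doxycycline induction. The inducer was added 2 hr after compound transfer to Tet-on ROR gamma CHO cells.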

For assay [8], the target named is Nuclear receptor ROR-gamma (Homo sapiens) (UniProt P51449). The assay can be described thus: qHTS assay to identify small molecule antagonists of the retinoid-related orphan receptor gamma (ROR-gamma) signaling pathway (AID 1159521). The method, boiled down: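 CHO Tet-on RORγ, RORE-luc reporter. Cpd 2 h pre-incubation, then dox hyclate 1 uM final, 16 h, 37 C/5% CO2. ONE-Glo luminescence; decrease = antagonist.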

The nature of assay [9]: qHTS assay to identify small molecule agonists of the AP-1 signaling pathway - cell viability counter screen (AID 1159525; calls by dose curve; note: nearly all actives have a fitted effect of over 55% in size). The gist of the method: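 Luminescent ATP readout (Cell Titer Glo, 30 min RT), normalised to DMSO and tetra n-octyl ammonium bromide controls. Cells were ME-180 AP-1-bla in 0.5% dialyzed FBS Opti-MEM, with a 5 h, 37 °C compound exposure.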
Assay [10] can be described thus: qHTS assay to identify small molecule agonists of the AP-1 signaling pathway (AID 1159526; calls by dose curve).
For assay [11], the target named is Retinoic acid receptor RXR-alpha (Homo sapiens) (UniProt P19793). The assay can be described thus: qHTS assay to identify small molecule agonists of the RXR signaling pathway (AID 1159527; calls by dose curve; note: nearly all actives have a fitted effect of over 35% in size). The method, boiled down: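 Read-out: beta-lactamase FRET ratio (405 nm excitation, 460 and 530 nm emission) after 2 hr substrate loading at room temperature. Cells were RXR-alpha-UAS-bla HEK 293T treated with compounds for 16 hr in 2% charcoal-stripped FBS medium.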
Chain of Retinoic acid receptor RXR-alpha (Homo sapiens) (P19793 whole entry, looked up): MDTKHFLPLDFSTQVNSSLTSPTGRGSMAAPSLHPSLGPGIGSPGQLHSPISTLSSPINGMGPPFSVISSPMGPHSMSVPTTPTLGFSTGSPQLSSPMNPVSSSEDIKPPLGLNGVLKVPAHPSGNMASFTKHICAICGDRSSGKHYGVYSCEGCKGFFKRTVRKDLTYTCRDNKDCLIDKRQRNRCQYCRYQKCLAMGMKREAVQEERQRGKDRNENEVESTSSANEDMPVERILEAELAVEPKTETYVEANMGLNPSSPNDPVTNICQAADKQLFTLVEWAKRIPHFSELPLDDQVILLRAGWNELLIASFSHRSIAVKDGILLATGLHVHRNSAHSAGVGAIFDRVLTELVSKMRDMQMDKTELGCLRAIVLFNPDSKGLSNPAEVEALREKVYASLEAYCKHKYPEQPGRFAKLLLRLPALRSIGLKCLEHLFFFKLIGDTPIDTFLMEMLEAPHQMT

A short description of assay [12]: qHTS assay to identify small molecule agonists of the RXR signaling pathway - cell viability counter screen (AID 1159529). Note: nearly all actives have a fitted effect of over 50% in size. Note: potency is the fitted concentration of half-maximal effect. The gist of the method: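 HEK 293T RXRa-bla cells, 2% CS-FBS; 5 h settle; cpd 16 h 37 C, 5% CO2; CellTiter-Glo 30 min RT, luminescence. Tetraoctyl ammonium bromide as positive control.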
Assay [13] in a line: qHTS assay to identify small molecule antagonists of the retinoid acid receptor (RAR) signaling pathway - cell viability counter screen (AID 1159551). Note: nearly all actives have a fitted effect of over 35% in size. The method, boiled down:
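Following overnight attachment, C3RL4 reporter cells received DMSO-dissolved compounds and then retinol (1 uM final). Six hours later at 37 C, ATP content was measured by CellTiter-Glo luminescence.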

Assay [14] can be described thus: qHTS assay to identify small molecule antagonists of the retinoic acid receptor (RAR) signaling pathway (AID 1159552; note: nearly all actives have a fitted effect of over 50% in size). The gist of the method: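 Cells of the C3RL4 line were seeded, incubated overnight, then dosed with compounds in DMSO followed immediately by retinol (1 uM final). Six hours later luciferase detection reagent went in; signal was measured after 30 min at RT.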

Assay [15] in a line: qHTS assay to identify small molecule agonists of the retinoic acid receptor (RAR) signaling pathway (AID 1159553). Note: potency is the fitted concentration of half-maximal effect. The gist of the method: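 Cell line C3RL4, RARE luciferase reporter. Treatment: compounds in DMSO, 6 hr, 37 C, 5% CO2, after overnight plating. Detection: luminescence, 30 min RT after reagent.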
Assay [16] can be described thus: qHTS assay to identify small molecule antagonists of the estrogen related receptor (ERR) signaling pathway - cell viability counter screen (AID 1224818).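 Note: series mostly up to about 46 µM; viability measured after 17.5 h of compound exposure.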 The method, boiled down:
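Here, ERR cells are plated at 2,000 cells per well, allowed 6 h to attach, and treated with compounds in DMSO for 17.5 h at 37 C. CellTiter-Fluor is then added and fluorescence read after 30 min.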

The nature of assay [17]: qHTS assay to identify small molecule antagonists of the estrogen related receptor (ERR) signaling pathway (AID 1224819). The gist of the method:
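LOPAC library screened for antagonism as reduced One-Glo luminescence in ERR reporter cells (2,000/well). Compounds were added after 6 h pre-incubation and left 18 h at 37C; reading followed a 30 min room-temperature reagent step.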

A short description of assay [18]: qHTS assay to identify small molecule agonists of the estrogen related receptor (ERR) signaling pathway (AID 1224820). Note: potency is the fitted concentration of half-maximal effect. The method, boiled down:
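ERR reporter cell line (from NTP), 2,000 cells/well, incubated 6 h before compound addition, then 18 h at 37 C. Luminescence measured 30 min after One-Glo reagent at room temperature.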

The subject of assay [19] is estrogen-related receptor alpha (ERRalpha) with PGC-1alpha coactivator, human. The assay can be described thus: qHTS assay to identify small molecule antagonists of the estrogen related receptor signaling pathway with the pleiotropic PPARgamma coactivator (PGC) (AID 1224821; calls by dose curve). The gist of the method:
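PGC/ERR reporter cell line, plated 6 h before compound addition, then exposed 18 h at 37 °C. Luciferase activity read by luminescence 30 min after One-Glo addition; decrease indicates antagonism.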

Assay [20] is described as follows: qHTS assay to identify small molecule antagonists of the estrogen related receptor signaling pathway with the pleiotropic PPARgamma coactivator (PGC) cell viability counter screen (AID 1224822;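 note: series mostly up to about 46 µM; viability read after 17.5 h compound exposure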). The method, boiled down:
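qHTS format, DMSO compound stocks pin-transferred onto PGC/ERR cells 6 h after plating; 17.5 h exposure at 37 C, then CellTiter-Fluor fluorescence.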

Regarding `CC(=O)CCc1ccccc1`, the Potency result in [1], in assay [2], in [6], in [7], in assay [8] and in assay [9] was “inactive” in each case. Further, the Potency entry in assay [10], in assay [11], in [12], in assay [13], in assay [14] and in assay [15] was “inactive” throughout. For the same compound, the result in assay [3], in assay [4] and in [5] was inactive.
As to `CCCCC/C=C\C/C=C\CCCCCCCC(=O)OC`, the Potency result is “inactive and 49 µM (active)” in [1]; “inactive and 34.7 µM (active)” in [12]. Besides, the Potency entry in [2], in assay [6], in assay [7], in [8], in assay [9] and in assay [10] was “inactive” in each case. The Potency entry in assay [11], in assay [13], in assay [14] and in assay [15] was “inactive” throughout. In addition, the compound was classed as inactive in assay [3], in [4] and in assay [5].
Take `Cc1cc(=O)[nH]c(C(C)C)n1`: the Potency result in [1], in [6], in assay [7], in [8], in [9] and in assay [10] was “inactive” throughout. In addition, the Potency result in [11], in assay [12], in assay [13], in assay [14] and in [15] was “inactive” in each case. Also, the result in assay [3], in assay [4] and in assay [5] was inactive.
As for `Cc1cc(O)cc(C)c1Cl`, the Potency entry in assay [1], in [6], in assay [7], in [8], in assay [9] and in assay [10] was “inactive” in each case. Also, the Potency entry in assay [11], in [12], in [13], in assay [14] and in assay [15] was “inactive” throughout. Besides, the result in assay [3], in assay [4] and in assay [5] was inactive.
Regarding `CCCCCCC(C)(C)S`, the Potency entry in assay [1], in assay [2], in assay [6], in assay [7], in assay [8] and in [9] was “inactive” in each case. Also, the Potency result in assay [10], in assay [11], in assay [12], in assay [13], in [14] and in assay [15] was “inactive” each time. Also, the outcome in assay [3], in assay [4] and in assay [5] was inactive.
Take `CCCCC(CC)COC(C)=O` (stereo unspecified): the Potency entry in assay [1], in assay [6], in assay [7], in assay [8], in assay [9] and in [10] was “inactive” throughout. The Potency result in assay [11], in [12], in [13], in assay [14] and in [15] was “inactive” in each case. Also, the compound was classed as inactive in [3], in assay [4] and in assay [5].
Take `CCC(C)C=O` (stereo unspecified): the Potency entry in [1], in assay [6], in assay [7], in assay [8], in [9] and in assay [10] was “inactive” each time. Also, the Potency entry in assay [11], in [12], in assay [13], in assay [14] and in [15] was “inactive” each time. Also, the result in assay [3], in assay [4] and in [5] was inactive.
Regarding `O=c1c(-c2ccc(O)cc2)coc2cc(O)ccc12`, the Potency result in assay [1], in assay [2], in [6], in [7], in [8] and in assay [9] was “inactive” throughout. The Potency entry in assay [10], in assay [11], in assay [12], in [13], in assay [14] and in assay [17] was “inactive” in each case. In addition, the Potency entry in assay [19] was “inactive”. Besides, the outcome in [3], in [4], in [5], in assay [16] and in assay [20] was inactive. Besides, the Potency in assay [15] was 2.41 µM (active) and 12.2 µM (active); in assay [18], 15.5 µM (active).
In the case of `CCCCOCCOCCOC(=O)CCCCC(=O)OCCOCCOCCCC`, the Potency result in [1], in assay [2], in [6], in assay [7], in assay [8] and in assay [9] was “inactive” each time. Also, the Potency result in assay [10], in [11], in [12], in assay [13], in assay [14] and in assay [15] was “inactive” each time. Besides, the call in assay [3], in assay [4] and in assay [5] was inactive.
